Among the data in PubChem BioAssay AID463190 (Sanford-Burnham Center for Chemical Genomics, 2010) are inhibition values, retold here.

Molecules are shown by their SMILES. About 7,300 (2.2%) of roughly 330,000 compounds were called active. The sample holds actives, similar compounds and a random draw of the others, so the mix is not that of the screen.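 The calls were made as follows: active = inhibition of at least 40%; inactive = the rest.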

The nature of this experiment: growth inhibition of tim10-1 ts yeast – luminescence, uHTS, primary screen (AID 463190).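 Also: mutant grown at 25 °C; 0% = DMSO wells with yeast and 100% = wells holding no yeast.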 The following applies: S. cerevisiae tim10-1 ts strain growth, BacTiter-Glo, 24 h; at 20 µM; active compounds read high.
As for `COc1cc(NS(=O)(=O)c2ccc3ccccc3c2)c2ncccc2c1`, the inhibition (as a rule, the relative decrease from the control value, in per cent) is 40.5% (active). The figure for `CCC1(C)NC(=O)N(CC(=O)N2CCN(c3cccc(Cl)c3)CC2)C1=O` (stereo not drawn) is 9.91% (inactive); for `COc1ccc(NC(=O)C2C3CCC(O3)C2C(=O)O)cc1OC` (stereo not drawn) it is -1.54% (inactive); for `COc1ccc(CCC(=O)c2ccc(OC)cc2)cc1` it is 5.98% (inactive).

With `COc1ccc2[nH]c(C(=O)N/N=C/c3cc(OC)c(OC)c(OC)c3)cc2c1`, the inhibition was 20.1% (inactive). For `CCOc1cc2c(Cl)ncnc2c(OCC)c1OCC` the value was 19.3% (inactive). The figure for `N/C(=N\OC(=O)Nc1ccc(Cl)c(Cl)c1)c1ncc(C(F)(F)F)cc1Cl` is 49.2% (active); for `CCCCCCOc1ccc(OC(=O)c2cccnc2)cc1` it is 7.23% (inactive); for `Cc1cc(OCCCC(=O)NCCN2C(=O)S/C(=C\c3cccnc3)C2=O)ccc1Cl` it is 19.9% (inactive). Regarding `O=C(c1ccc(F)cc1)n1c(=S)nc2ccccn21`, the inhibition was 26.9% (inactive). The figure for `O=S(=O)(c1ccc(F)cc1)N1CCN(C(=S)NC2CCCC2)CC1` is 16% (inactive); for `CCCCCCSc1nsc(N)n1` it is 26.2% (inactive); for `Cc1cc(F)ccc1NC(=O)C(C)n1c2ccccc2c2nc(=O)cc(C)n21` (stereo not drawn) it is 13.9% (inactive). `Cc1ccc(OS(=O)Nc2cccc3nccnc23)cc1` (stereo not drawn): the inhibition is 54.6% (active). For `Cc1nc2ccc(C(=O)N/N=C/c3ccc(O)cc3)cc2[nH]1` the value was 0.009% (inactive); for `O=C(O)c1cc([N+](=O)[O-])c(Nc2cccc3ccccc23)c([N+](=O)[O-])c1`, 7.28% (inactive); for `CCN(c1ccc(NC(=O)COC(=O)CCc2nc3ccccc3n2-c2ccccc2)cc1)C(C)C`, 13.1% (inactive).

For `Cc1cc(NCc2ccco2)n2c(nc3ccccc32)c1C#N`, the inhibition is 7.48% (inactive).

With `Cc1cccc(NC(=O)c2nc(S(=O)(=O)Cc3ccccc3)ncc2Cl)c1`, the inhibition is 23.9% (inactive).

`ON=C1/C(=N\O)CC2(C/C1=N/O)OCCO2`: the inhibition was -13.1% (inactive).

Take `NS(=O)(=O)c1ccc(N=Nc2c(O)[nH]c3ccc(Br)cc23)cc1`: the inhibition was -13% (inactive). Take `COC(=O)/C(C#N)=C/c1occc1C`: the inhibition was -13.8% (inactive). For `CCOc1ccc(-c2cc(C(=O)N/N=C/c3ccc(O)cc3)c3ccccc3n2)cc1` the value was 6.2% (inactive); for `COc1ccc(CNC(=O)C[C@H]2C[C@H](C(=O)N3CCOCC3)[C@@]3(CCC4CCCC4)c4[nH]c5ccc(Cl)cc5c4CCN3C2=O)cc1OC`, 17% (inactive); for `CCn1nc(C)c(NC(=O)/C=C/c2ccc(OC)c(COc3ccc(Br)cc3)c2)c1C`, 52.1% (active). Consider `O=C(NCc1ccc(Cl)cc1)NCc1ccc(Cl)cc1`, for which the inhibition was -35.2% (inactive).

On to `O=C(C1CCCN(S(=O)(=O)c2ccccc2)C1)N1CCN(c2ccc(F)cc2)CC1` (stereo not drawn), for which the inhibition is 17.6% (inactive). The figure for `O=C(Nc1nc(-c2ccco2)c(-c2ccco2)s1)c1ccco1` is 59.7% (active). For `COc1ccc(OC)c2sc(NC(=O)C3COc4ccccc4O3)nc12` (stereo not drawn) the value was 47.3% (active); for `COc1ccc(-c2cc(C)nc3nc(N)nn23)cc1`, 10.4% (inactive); for `O=C(Nc1cc(-c2nn(CC(=O)N3CCCCC3)c(=O)c3ccccc23)ccc1N1CCOCC1)c1ccc(Cl)cc1`, 5.87% (inactive). Regarding `CCn1nccc1C(=O)Nc1ccc(Cl)c(Cl)c1`, the inhibition was 44% (active). The figure for `CCc1ccc(C2C(C#N)=C(N)N(N(C)C)C3=C2C(=O)CCC3)s1` (stereo not drawn) is 16.4% (inactive); for `O=C(COC(=O)C1CC2C=CC1C2)Nc1ccccc1` (stereo not drawn) it is 13.3% (inactive). For `CN(Cc1cccs1)C(=O)CN1C(=O)c2ccccc2S1(=O)=O` the value was -8.18% (inactive). For `CCc1cc(C(N)=O)c(NC(=O)c2ccc(OC)cc2)s1` the value was 45.5% (active); for `O=C(Nc1c(Cl)cccc1Cl)C1CCC1`, 18.6% (inactive). Turning to `CN1C/C(=C/c2cccs2)C(=O)/C(=C\c2cccs2)C1`, the inhibition was 19.2% (inactive). The figure for `COc1cc(/C=N/n2c(C)n[nH]c2=S)ccc1OCc1ccccc1` is 34.8% (inactive); for `Cc1oc(C(N)=O)cc1COc1ccc(C(N)=O)cc1` it is -9.15% (inactive); for `CCN(CCn1cccn1)Cc1cn[nH]c1-c1ccc(OC)cc1F` it is 6.84% (inactive).

As to `COc1ccc(NC(=O)CCCN2C(=O)C(c3ccccc3)Oc3cccnc32)cc1` (stereo not drawn), the inhibition is 37% (inactive).

On to `CCOC(=O)c1cc(C(C)C)sc1NC(=O)COC(=O)c1nccnc1N`, for which the inhibition is 9.86% (inactive). Regarding `CC(C)(C)C(=O)/C(C#N)=C/c1ccc(O)cc1`, the inhibition was 8.78% (inactive). The figure for `COc1ccc(-n2cc(-c3ccccc3)c3c(=S)nc[nH]c32)cc1` is 40.1% (active). In the case of `CCOc1ccc(CCNC(=O)C2=C(C)C(=O)OC23CCC(C)CC3)cc1OCC` (stereo not drawn), the inhibition was 19.9% (inactive). For `Cc1ccc(C(C)C)cc1OCC(=O)Nc1ccccc1N1CCCC1` the value was -15.9% (inactive); for `O=C(Nc1cccc(Cl)c1)C1CCCN(c2cnccn2)C1` (stereo not drawn), -8.48% (inactive); for `CCc1ccc(-c2cc3c(=O)n(CC(=O)NCCCN4CCN(Cc5ccccc5)CC4)nc(C)n3n2)cc1`, 43.7% (active).

As for `CC1(c2nnc(-c3ccncc3)o2)CC(c2cccnc2)=NO1` (stereo not drawn), the inhibition was -5.58% (inactive). For `Cc1cccc(C)c1NC(=O)CN1C(=O)C(C)Oc2ccccc21` (stereo not drawn) the value was 3.34% (inactive); for `CCOC(=O)NC(=O)/C(C#N)=C\c1ccccc1`, 2.89% (inactive). For `Cc1ccc(CNC(=O)C2(C(F)(F)F)C/C(=C\Cc3ccccc3)CCCO2)o1` (stereo not drawn) the value was 29.8% (inactive). For `CC(C)CC(=O)NC(=S)Nc1ccc(F)cc1F` the value was 49.5% (active); for `COc1ccccc1C(=O)NNC(=O)c1ccc(NC(=O)c2ccccc2)cc1`, -9.84% (inactive); for `COc1cc(Cl)c(C)cc1NC(=O)[C@@H]1CCCN1C(=O)c1cccs1`, 31.3% (inactive).

Turning to `N/C(=N\OC(=O)CCC1CCCCC1)c1ccccn1`, the inhibition was 47.6% (active). For `CC(C)(CNC(=O)c1cc(=O)[nH]c2ccccc12)N1CCOCC1` the value was -7.73% (inactive); for `COC(=O)c1ccc(CNC(=O)C2CCC(=O)N(Cc3cccc(F)c3)C2)cc1` (stereo not drawn), -22.8% (inactive). The figure for `COc1cc(/C=C2/C(=O)ON=C2C)ccc1OCc1ccccc1F` is 49% (active); for `CS(=O)(=O)n1nc(-c2ccco2)nc1N` it is 3.68% (inactive). The figure for `COC(C[C@H](O)CC(=O)[C@@H](C)OCc1ccccc1)OC` is 7.97% (inactive). Regarding `CCc1ccc(NC(=O)NC(C)c2ccc3c(c2)OCO3)cc1` (stereo not drawn), the inhibition is 2.45% (inactive). The figure for `COc1ccc2[nH]c3c(c2c1)CCN1C(=O)C(CC(=O)NCc2cccc(C(F)(F)F)c2)C[C@H](C(=O)N2CCOCC2)[C@@]31C` (stereo partly drawn) is 11% (inactive); for `CC12COC3(C(=O)Nc4ccc(Cl)cn4)CC1CCC32C` (stereo not drawn) it is 33.3% (inactive); for `O=C1CC2(CC(c3ccc(Cl)cc3)=NO2)C(=O)N1c1ccccc1` (stereo not drawn) it is -3.93% (inactive). For `Cc1occc1-c1nnc(SCC(=O)NC2(C#N)CCCC2)n1C` the value was -2.1% (inactive). For `CC(=O)NCCC(=O)Nc1nc(-c2ccc3c(c2)OCCO3)cs1` the value was 4.76% (inactive); for `CCCCn1c(CCCNC(=O)CC)nc2ccccc21`, 0.782% (inactive).

Regarding `O=C(CSc1ncn[nH]1)N/N=C/c1ccc(F)cc1`, the inhibition is -11.2% (inactive). As for `CS(=O)(=O)c1ccc(Cl)c(NC(=O)COC(=O)c2cccc(S(=O)(=O)N3CCCC3)c2)c1`, the inhibition is -30.8% (inactive). The figure for `CCOc1ccc2nc(N3CCCN(C(=O)Nc4ccccc4C)CC3)c(C#N)cc2c1` is 42.1% (active); for `O=C(O)COc1ccc(-c2nccc(-c3cccs3)n2)cc1` it is 10.2% (inactive). Take `Cc1ccccc1C(=O)N1CCC(C(=O)Oc2ccc(C#N)cc2)CC1`: the inhibition is -2.27% (inactive). For `Cc1cc(C)n(Cc2cnc(N3CCOCC3)s2)n1` the value was 10.6% (inactive); for `CN(C)CCCN(C(=O)c1ccc(S(=O)(=O)N2CCCc3ccccc32)cc1)c1nc2ccc(F)cc2s1`, 52.8% (active). Consider `Cc1cccc(C)c1NC(=O)CSc1nnc(-c2ccccc2)n1Cc1ccc2c(c1)OCO2`, for which the inhibition was 21.2% (inactive). The figure for `CCC(=O)N1CCc2cc(S(=O)(=O)NC(C(=O)N3CCc4ccccc4C3)C(C)C)ccc21` (stereo not drawn) is 40.2% (active). For `Nn1c(SCC(=O)NC2CCCC2)nnc1-c1ccccc1F` the value was -11.7% (inactive); for `O=C1c2ccccc2C(=O)c2c1cccc2N1CCN(C/C=C/c2ccccc2)CC1`, 23.3% (inactive); for `CN(C)CCN(C(=O)CN1C(=O)c2ccccc2C1=O)c1nc2cc3c(cc2s1)OCCO3`, -13.3% (inactive). For `CN(CCC1CCOCC1)Cc1cn[nH]c1-c1ccc(-c2ccccc2)cc1` the value was 18% (inactive); for `CCCC(O)(CCC)C(=O)NN(C(=O)CCl)c1cccc(C)c1`, 31.5% (inactive).

As for `C/C(=N/NC(=O)c1cc(Cl)ccc1O)C12CC3CC(CC(C3)C1)C2`, the inhibition is 50.7% (active). For the compound `COc1ccc(C(=O)OCC(=O)c2ccc(Cl)s2)c(OC)c1OC`, the inhibition is 6.36% (inactive). For `CCOC(=O)c1ccc(N2C(=O)CC(N3CC(C)OC(C)C3)C2=O)cc1` (stereo not drawn) the value was 29.9% (inactive); for `O=C(O)CCCCCCCCc1cn(CN2C(=O)c3ccccc3C2=O)nn1`, -13.2% (inactive). For `CSc1nnc(NC(=O)c2nc(S(=O)(=O)Cc3ccc(C)cc3)ncc2Cl)s1` the value was 41% (active).

For `CCCCCC1CCC(c2nnc(SCC(C)=O)o2)CC1` (stereo not drawn), the inhibition was 42.3% (active). As to `O=C(/C=C/c1c(F)cccc1Cl)Nc1nn[nH]n1`, the inhibition was 10.7% (inactive). The figure for `Cc1cc(NC(=O)CCS(=O)(=O)c2ccc(F)cc2)no1` is -5.29% (inactive). As for `Cc1ccc(N2CC(C(=O)N3CCC4(CC3)CC(=O)c3ccccc3O4)CC2=O)cc1C` (stereo not drawn), the inhibition was 1.3% (inactive). For `OC1CN=C2Sc3ccccc3N2C1` (stereo not drawn) the value was 10.5% (inactive); for `COc1ccc(CCOC(=O)CNC(=O)c2ccc(Cl)cc2Cl)cc1`, 18.1% (inactive). For `CC1CCc2c(sc3nc4n(c(=O)c23)CCS4)C1` (stereo not drawn) the value was 40.6% (active). The figure for `CCn1nc(C(=O)NNS(=O)(=O)c2cc(/C=C/C(=O)O)cc(OC)c2OC)c2ccccc2c1=O` is -3.64% (inactive); for `COc1ccccc1N(CCOc1ccccc1)S(=O)(=O)c1ccccc1` it is 7.59% (inactive). For the compound `Cc1ccc2nc(NCCCNC(=O)c3cnccn3)c(C#N)cc2c1`, the inhibition was 8.4% (inactive).
